Most compounds without a hit are left out; they make up all but 19% or so of the library.
TDP1 block: qHTS Assay for Inhibitors of Tyrosyl-DNA Phosphodiesterase (TDP1) | hit rate 0.28% among 350,000 | Tyrosyl-DNA phosphodiesterase 1 (Homo sapiens), Q9NUW8 | Potency, µM (titrated, usually from 130 µM), actives largely listed as inhibitors | recombinant TDP1, AlphaScreen DNA substrate cleavage; further: nearly all actives have a fitted effect of over 40% in size
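Enzyme-compound mixtures sat 15 min at room temperature, followed by a 5 min reaction with 15 nM final substrate and 10 min with AlphaScreen beads. Recombinant human Tdp1 was used at 1 nM final.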
DT40 TDP1 no CPT: qHTS for Inhibitors of human tyrosyl-DNA phosphodiesterase 1 (TDP1): qHTS in cells in absence of CPT; DT40 Tdp1-/- hTDP1 cells, no CPT, ATP luminescence, 48 h; Potency, µM (titrated, usually from 46.2 µM), usual class: inhibitors; hit rate 15% among 420,000; further: nearly all actives have a fitted effect of over 55% in size
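Stably hTDP1-transfected Tdp1-null chicken DT40 cells were treated with library compounds minus camptothecin and grown for at least 48 hr at 37 °C, after which cellular ATP was quantified by luminescence.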
VP16 counter: VP16 counterscreen qHTS for inhibitors of ROR gamma transcriptional activity; Drosophila S2 Gal4-VP16 UAS-luciferase, luminescence, 20 h; Potency, µM (doses to about 53.6 µM), most hits filed as inhibitors; hit rate 3.5% among 310,000;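 further: Gal4-VP16 expression switched on by copper sulfate through the metallothionein promoter; nearly all actives have a fitted effect of over 50% in size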
TDP1 cell CPT: qHTS for Inhibitors of human tyrosyl-DNA phosphodiesterase 1 (TDP1): qHTS in cells in presence of CPT; chicken DT40 Tdp1-/-;hTDP1 cells + 20 nM CPT, ATP luminescence, 48 h; Potency, µM (top dose mostly 46.2 µM), most hits filed as inhibitors; hit rate 12% among 420,000; AID 686979, 2013; further: nearly all actives have a fitted effect of over 55% in size
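Cell growth measured by CellTiter-Glo luminescence after a minimum 48 h, 37 C compound exposure with 20 nM CPT in Tdp1-knockout DT40 cells stably expressing hTDP1, seeded 400/well; qHTS titration format.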
RORgamma inh: qHTS for inhibitors of ROR gamma transcriptional activity; Drosophila S2 Gal4-RORgamma UAS-luciferase reporter, 20 h; Potency, µM (titrated, usually from 53.6 µM), actives largely listed as inhibitors; hit rate 5.4% among 310,000; AID 2551, 2010; further: nearly all actives have a fitted effect of over 60% in size
Target sequence (P51450 whole entry, looked up, the tested form may be a part): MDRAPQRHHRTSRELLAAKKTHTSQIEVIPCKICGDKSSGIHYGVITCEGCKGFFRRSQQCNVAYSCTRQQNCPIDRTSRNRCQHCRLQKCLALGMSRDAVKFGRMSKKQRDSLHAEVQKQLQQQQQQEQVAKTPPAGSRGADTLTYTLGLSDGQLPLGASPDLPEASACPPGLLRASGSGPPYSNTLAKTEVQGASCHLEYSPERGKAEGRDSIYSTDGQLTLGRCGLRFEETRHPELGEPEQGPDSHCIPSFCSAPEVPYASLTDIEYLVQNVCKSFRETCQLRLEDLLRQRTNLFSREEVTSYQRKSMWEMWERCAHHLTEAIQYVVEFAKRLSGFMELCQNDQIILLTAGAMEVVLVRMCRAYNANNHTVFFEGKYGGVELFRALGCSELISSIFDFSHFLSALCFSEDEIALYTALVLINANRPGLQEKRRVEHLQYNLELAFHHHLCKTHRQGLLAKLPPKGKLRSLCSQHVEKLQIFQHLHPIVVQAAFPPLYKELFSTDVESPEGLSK
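Luciferase reporter read in Schneider cells carrying Gal4-RORγ (mouse) and UAS-Photinus luciferase; cells given compound 1 h before 700 uM copper sulfate induction, then incubated 20 h at ambient temperature.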
Large screens that a line does not name were inactive. The call rests on the fitted dose curve; in most records, active means well fitted curve in the direction sought with a large enough effect; inconclusive means small, poorly fitted or top-dose-only effect, or another doubt; inactive means no such curve, though single readings can be large; an effect the other way counts as inactive or inconclusive.

COc1cc(CN2CCOc3ccc(C(O)c4cccnc4)cc3C2)cc(OC)c1 (configuration not stated)	none (no result: TDP1 block, VP16 counter, RORgamma inh)
CSc1nc2nc3c(cc2c(=O)[nH]1)C(O)Oc1ccc(C)cc1-3 (configuration not stated)	none
O=C1C2C3C=CC(CC3)C2C(=O)N1c1ccc([N+](=O)[O-])cc1 (configuration not stated)	none (no result: TDP1 block)
CSc1nccc(Nc2ccccc2)c1C#N	none
CCOc1ccc(NC(=O)CN(C)C(=O)C2CCCC2)cc1OCC	none
O=CN1CCN(C(=O)COc2ccc(Cl)cc2Br)CC1	none
NC(N)=NN=Cc1ccnc2ccccc12	DT40 TDP1 no CPT inconclusive, TDP1 cell CPT 14.6µM (no result: TDP1 block, VP16 counter, RORgamma inh)
CCC1CCCCN1S(=O)(=O)c1ccc(NC(=O)c2ccncc2)cc1 (configuration not stated)	DT40 TDP1 no CPT 11.6µM, VP16 counter inconclusive, TDP1 cell CPT 16.4µM
COc1ccccc1CNC(=O)c1c(-c2ccccc2Cl)noc1C	DT40 TDP1 no CPT inconclusive, TDP1 cell CPT inconclusive
O=C(NCCc1csc(-c2ccccc2)n1)c1cccs1	DT40 TDP1 no CPT 9.2µM, TDP1 cell CPT 23µM
COc1cc(OC)c2ccc(=O)oc2c1C(CCN1CCN(c2ccccc2)CC1)c1ccc(N(C)C)cc1 (configuration not stated)	DT40 TDP1 no CPT inconclusive, TDP1 cell CPT 15µM
Cc1cccc(-n2ccnc2SCC(=O)Nc2ccc(F)cc2F)c1C	DT40 TDP1 no CPT 20.6µM, TDP1 cell CPT 16.4µM (no result: VP16 counter, RORgamma inh)
CNCc1ccccc1Sc1cc(O)ccc1O	DT40 TDP1 no CPT 3.7µM, VP16 counter inconclusive, TDP1 cell CPT 1.8µM, RORgamma inh 16µM
O=C1c2ccccc2C(=O)N1CCC#Cc1ccc2cc(CCCO)oc(=O)c2c1	none (no result: VP16 counter, RORgamma inh)
Cc1cc(Cl)cc2sc(NC(=O)c3ccco3)nc12	VP16 counter inconclusive (no result: TDP1 block)
COc1ccccc1CN1C[C@@H]2C[C@@H](c3ccc4nsnc4c3)N3CCC[C@@]23C1=O	DT40 TDP1 no CPT 23µM, TDP1 cell CPT inconclusive (no result: TDP1 block)
CCCCC[C@H](O)/C=C/[C@@H]1[C@@H](C/C=C\CCCC(=O)OC)[C@@H](O)C[C@H]1O	TDP1 block 50µM, DT40 TDP1 no CPT inconclusive
O=C(/C=C/c1cccc([N+](=O)[O-])c1)Nc1cccc(NC(=O)c2cccs2)c1	DT40 TDP1 no CPT 18µM, TDP1 cell CPT 5.8µM, RORgamma inh inconclusive
COc1ccccc1-c1nnc(NC(=O)CCS(=O)(=O)c2ccc(F)cc2)o1	DT40 TDP1 no CPT 9.2µM, TDP1 cell CPT 8.2µM (no result: TDP1 block, VP16 counter, RORgamma inh)
O=C(CSCc1ccccc1)NNC(=S)Nc1cccc(Cl)c1Cl	DT40 TDP1 no CPT inconclusive, VP16 counter inconclusive, TDP1 cell CPT inconclusive, RORgamma inh 6.3µM
COC(=O)NC(Nc1sc2c(c1C(N)=O)CCCC2)(C(=O)OC)C(F)(F)F (configuration not stated)	none
Cc1sc2nc(SCC(=O)C(C)(C)C)n(Cc3ccco3)c(=O)c2c1C	DT40 TDP1 no CPT 13µM, TDP1 cell CPT 13µM
COc1ccc(-c2nnn(CC(=O)N(Cc3ccco3)C(C(=O)NCC3CCCO3)c3ccco3)n2)cc1 (configuration not stated)	DT40 TDP1 no CPT inconclusive, TDP1 cell CPT inconclusive
CCN(CC)S(=O)(=O)c1cccc(C(=O)/C=C2/N(C)c3ccccc3C2(C)C)c1	DT40 TDP1 no CPT 15µM, VP16 counter inconclusive, TDP1 cell CPT 21µM
COc1cccc(NC(=O)CCC(=O)Nc2ccc3nc(N4CCOCC4)cc(C)c3c2)c1	DT40 TDP1 no CPT 15µM, TDP1 cell CPT inconclusive
CC(C(=O)N1CCc2ccccc21)N1CCN(S(=O)(=O)c2cccc(C(F)(F)F)c2)CC1 (configuration not stated)	DT40 TDP1 no CPT 13µM, TDP1 cell CPT inconclusive (no result: VP16 counter, RORgamma inh)
Fc1ccc2nc(N3CCCC3)sc2c1	none
